Laboratory results reported in the supplement of paper PMC7801607.

Tested on: Plasmodium falciparum NF54 asexual blood stage
Test: % inhibition of asexual blood stage proliferation (pLDH); higher = more inhibition
Settings: 2 µM; 72 h
How it was run: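 Plasmodium falciparum NF54 ring-stage cultures (1% haematocrit, 2% parasitaemia) were exposed to compound at 2 or 20 µM in 96-well plates. Incubation was 72 h at 37 °C under 4% CO2, 3% O2 and 93% N2. Survival was read colorimetrically at 620 nm with the parasite lactate dehydrogenase assay. Percent inhibition of asexual proliferation was normalised to DMSO and kill controls, and the screen was run on two separate occasions.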

First: C[C@@H](c1nc(-c2ccc(C#N)cc2)cs1)[C@](O)(Cn1cncn1)c1ccc(F)cc1F
Second: O=C(Nc1nnc(-c2ccccc2)o1)c1ccc(F)cc1
The “% inhibition of asexual blood stage proliferation” value (“% inhibition” below) of the first is lower: -2.05% for the first, 52.8% for the second.

First: O=C(Nc1ccccc1)N(Cc1cc(Br)ccc1O)c1ccc(F)cc1
Second: O=C(Cn1cnc2ccccc2c1=O)Nc1ccccc1
The “% inhibition” value of the first is lower: 6.3% for the first, 29.5% for the second.

Going from `O=C(NC1CCCc2c1[nH]c1ccc(Cl)cc21)c1ccccn1` (stereo unspecified) to `O=C(O)c1ccccc1Sc1ncnc2sc3c(c12)CCC3`, the “% inhibition” value falls from 20.6% to -19.5%.

Compared with `O=C(CSc1nnc(Br)n1-c1ccc(C2CC2)c2ccccc12)Nc1ccc(C(=O)O)cc1Cl`, `O=C(c1ccccc1)N1CCN(c2ccccc2NC(=O)C(Cl)(Cl)Cl)CC1` is higher in “% inhibition” value: 3.71% for the first, 50.4% for the second.

First: O=C(NN1C(=O)[C@@H]2C3C=CC([C@H]4C[C@@H]34)[C@@H]2C1=O)c1ccc(C(F)(F)F)cc1
Second: O=C(NCc1ncc(C(F)(F)F)cc1Cl)c1c(Cl)cccc1Cl
The “% inhibition” value of the first is lower: 4.37% for the first, 18.8% for the second.

First: CO[C@@]1(NC(=O)Cc2cccs2)C(=O)N2C(C(=O)O)=C(COC(N)=O)CS[C@@H]21
Second: Cc1onc(-c2ccccc2Cl)c1C(=O)N[C@@H]1C(=O)N2[C@@H]1SC(C)(C)[C@@H]2C(=O)O
The “% inhibition” value of the first is higher: 20% for the first, 8.35% for the second.

First: c1ccc(-c2nnc3c4ccccc4c(N4CCNCC4)nn23)cc1
Second: O=C(O)C(Cc1c[nH]c2ccccc12)N1C(=O)c2ccccc2C1=O (stereo unspecified)
The “% inhibition” value of the first is lower: 3.14% for the first, 33.4% for the second.

Going from `CCNC(=O)Nc1cc2c(-c3ccnc(C)c3)ccc(CNC(=O)OC)c2cn1` to `CCCCc1ccc(S(=O)(=O)Nc2cc(C)on2)cc1`, the “% inhibition” value rises from 0.638% to 84.8%.

Going from `COc1c(F)c(F)cc2c(=O)c(C(=O)O)cn(C3CC3)c12` to `O=c1nc(N2CCN(CC3CCCCC3)CC2)sc2c([N+](=O)[O-])cc(C(F)(F)F)cc12`, the “% inhibition” value rises from 20.8% to 37%.

Compared with `COC1CC2CCC(C)C(O)(O2)C(=O)C(=O)N2CCCCC2C(=O)OC(C(C)CC2CCC(OCCO)C(OC)C2)CC(=O)C(C)/C=C(\C)C(O)C(OC)C(=O)C(C)CC(C)/C=C/C=C/C=C/1C` (stereo unspecified), `C=C[C@]1(C)C[C@@H](OC(=O)CS[C@@H]2C[C@H]3CC[C@@H](C2)N3C)[C@]2(C)[C@H](C)CC[C@]3(CCC(=O)[C@H]32)[C@@H](C)[C@@H]1O` is higher in “% inhibition” value: 26.6% for the first, 68.8% for the second.

Going from `CC(C)(C)NC(=O)[C@@H]1C[C@@H]2CCCC[C@@H]2CN1C[C@@H](O)[C@H](Cc1ccccc1)NC(=O)[C@H](CC(N)=O)NC(=O)c1ccc2ccccc2n1` to `O=C(N[C@H](CCS)C(=O)N[C@H](Cc1ccccc1)C(=O)O)c1cc2ccccc2[nH]1`, the “% inhibition” value falls from 40% to 1.01%.

Going from `N#Cc1cc([N+](=O)[O-])ccc1Oc1ccccc1Cl` to `CCc1oc2ccccc2c1C(=O)c1ccc(O)cc1`, the “% inhibition” value rises from -2.85% to 29.1%.

Compared with `[N-]=[N+]=N[C@H]1C[C@H](n2ccc(=O)[nH]c2=O)O[C@@H]1CO`, `O=c1ccc2ncc(=O)n3c2n1CC3CN1CCC(NCc2cc3c(cn2)OCCC3)CC1` (stereo unspecified) is higher in “% inhibition” value: -15.7% for the first, 12.5% for the second.

First: O=[N+]([O-])c1cn(Cc2nc(O)nc(O)c2Br)cn1
Second: C=CCc1cc(Cc2cnc(N)nc2N)cc(OC)c1O
The “% inhibition” value of the first is higher: 38.7% for the first, 29.1% for the second.

Going from `CCc1nc2ccc(Cl)cn2c1C(=O)NCc1ccc(N2CCC(c3ccc(OC(F)(F)F)cc3)CC2)cc1` to `CN1CCN(Cc2ccc(-c3cnc4[nH]cc(-c5ccc6[nH]ccc6c5)c4c3)cc2)CC1`, the “% inhibition” value rises from 31.7% to 66%.

Going from `Cc1ccc(C)c(OCCCCCCN2C[C@H](O)[C@@H](O)[C@H](O)[C@H]2CO)c1` to `CCCCCCCc1[nH]c2ccccc2c(=O)c1O`, the “% inhibition” value rises from 8.28% to 22.4%.

Compared with `COc1cc(Cc2cc(N)nc(N)n2)cc(OC)c1OC`, `Nc1nc(NC2Cc3ccc(F)cc3C2)nc(N2CCCCC2)n1` (stereo unspecified) is lower in “% inhibition” value: 43.4% for the first, 26.7% for the second.

First: CC[C@H](NC(=O)[C@H](C)NC)C(=O)N1C[C@@H](O)C[C@H]1Cc1c(-c2[nH]c3cc(F)ccc3c2C[C@@H]2C[C@H](O)CN2C(=O)[C@H](CC)NC(=O)[C@H](C)NC)[nH]c2cc(F)ccc12
Second: CN(C/C=C/C#CC(C)(C)C)Cc1cccc2ccccc12
The “% inhibition” value of the first is higher: 75.7% for the first, -1.71% for the second.

First: CC1(C)C[C@H]1C(=O)N/C(=C\CCCCSC[C@@H](N)C(=O)O)C(=O)O
Second: O=C(O)CCNC(=O)c1ccccc1
The “% inhibition” value of the first is lower: 20.8% for the first, 25.9% for the second.

Same assay, conditions: 20 µM; 72 h

Going from `C[C@@H](c1nc(-c2ccc(C#N)cc2)cs1)[C@](O)(Cn1cncn1)c1ccc(F)cc1F` to `O=C(Nc1nnc(-c2ccccc2)o1)c1ccc(F)cc1`, the “% inhibition” value rises from 34.3% to 61.2%.

Going from `O=C(Nc1ccccc1)N(Cc1cc(Br)ccc1O)c1ccc(F)cc1` to `O=C(Cn1cnc2ccccc2c1=O)Nc1ccccc1`, the “% inhibition” value rises from 14.7% to 71.5%.

First: O=C(NC1CCCc2c1[nH]c1ccc(Cl)cc21)c1ccccn1 (stereo unspecified)
Second: O=C(O)c1ccccc1Sc1ncnc2sc3c(c12)CCC3
The “% inhibition” value of the first is higher: 37.5% for the first, -13.7% for the second.

Compared with `O=C(CSc1nnc(Br)n1-c1ccc(C2CC2)c2ccccc12)Nc1ccc(C(=O)O)cc1Cl`, `O=C(c1ccccc1)N1CCN(c2ccccc2NC(=O)C(Cl)(Cl)Cl)CC1` is higher in “% inhibition” value: 46.7% for the first, 118% for the second.

First: O=C(NN1C(=O)[C@@H]2C3C=CC([C@H]4C[C@@H]34)[C@@H]2C1=O)c1ccc(C(F)(F)F)cc1
Second: O=C(NCc1ncc(C(F)(F)F)cc1Cl)c1c(Cl)cccc1Cl
The “% inhibition” value of the first is higher: 23% for the first, 1.98% for the second.

First: CO[C@@]1(NC(=O)Cc2cccs2)C(=O)N2C(C(=O)O)=C(COC(N)=O)CS[C@@H]21
Second: Cc1onc(-c2ccccc2Cl)c1C(=O)N[C@@H]1C(=O)N2[C@@H]1SC(C)(C)[C@@H]2C(=O)O
The “% inhibition” value of the first is higher: 88.8% for the first, -0.0824% for the second.

Compared with `c1ccc(-c2nnc3c4ccccc4c(N4CCNCC4)nn23)cc1`, `O=C(O)C(Cc1c[nH]c2ccccc12)N1C(=O)c2ccccc2C1=O` (stereo unspecified) is higher in “% inhibition” value: 69.2% for the first, 72.4% for the second.

Compared with `CCNC(=O)Nc1cc2c(-c3ccnc(C)c3)ccc(CNC(=O)OC)c2cn1`, `CCCCc1ccc(S(=O)(=O)Nc2cc(C)on2)cc1` is higher in “% inhibition” value: 33.7% for the first, 64.2% for the second.

First: COc1c(F)c(F)cc2c(=O)c(C(=O)O)cn(C3CC3)c12
Second: O=c1nc(N2CCN(CC3CCCCC3)CC2)sc2c([N+](=O)[O-])cc(C(F)(F)F)cc12
The “% inhibition” value of the first is lower: 56.5% for the first, 107% for the second.

Going from `COC1CC2CCC(C)C(O)(O2)C(=O)C(=O)N2CCCCC2C(=O)OC(C(C)CC2CCC(OCCO)C(OC)C2)CC(=O)C(C)/C=C(\C)C(O)C(OC)C(=O)C(C)CC(C)/C=C/C=C/C=C/1C` (stereo unspecified) to `C=C[C@]1(C)C[C@@H](OC(=O)CS[C@@H]2C[C@H]3CC[C@@H](C2)N3C)[C@]2(C)[C@H](C)CC[C@]3(CCC(=O)[C@H]32)[C@@H](C)[C@@H]1O`, the “% inhibition” value rises from 90.3% to 104%.

Compared with `CC(C)(C)NC(=O)[C@@H]1C[C@@H]2CCCC[C@@H]2CN1C[C@@H](O)[C@H](Cc1ccccc1)NC(=O)[C@H](CC(N)=O)NC(=O)c1ccc2ccccc2n1`, `O=C(N[C@H](CCS)C(=O)N[C@H](Cc1ccccc1)C(=O)O)c1cc2ccccc2[nH]1` is lower in “% inhibition” value: 58.3% for the first, 7.64% for the second.

Going from `N#Cc1cc([N+](=O)[O-])ccc1Oc1ccccc1Cl` to `CCc1oc2ccccc2c1C(=O)c1ccc(O)cc1`, the “% inhibition” value falls from 84.9% to 6.67%.

First: [N-]=[N+]=N[C@H]1C[C@H](n2ccc(=O)[nH]c2=O)O[C@@H]1CO
Second: O=c1ccc2ncc(=O)n3c2n1CC3CN1CCC(NCc2cc3c(cn2)OCCC3)CC1 (stereo unspecified)
The “% inhibition” value of the first is higher: 43.2% for the first, 40.4% for the second.

Going from `O=[N+]([O-])c1cn(Cc2nc(O)nc(O)c2Br)cn1` to `C=CCc1cc(Cc2cnc(N)nc2N)cc(OC)c1O`, the “% inhibition” value rises from 55.8% to 76.8%.

Compared with `CCc1nc2ccc(Cl)cn2c1C(=O)NCc1ccc(N2CCC(c3ccc(OC(F)(F)F)cc3)CC2)cc1`, `CN1CCN(Cc2ccc(-c3cnc4[nH]cc(-c5ccc6[nH]ccc6c5)c4c3)cc2)CC1` is lower in “% inhibition” value: 102% for the first, 66.9% for the second.

Compared with `Cc1ccc(C)c(OCCCCCCN2C[C@H](O)[C@@H](O)[C@H](O)[C@H]2CO)c1`, `CCCCCCCc1[nH]c2ccccc2c(=O)c1O` is higher in “% inhibition” value: 41.4% for the first, 83.6% for the second.

Going from `COc1cc(Cc2cc(N)nc(N)n2)cc(OC)c1OC` to `Nc1nc(NC2Cc3ccc(F)cc3C2)nc(N2CCCCC2)n1` (stereo unspecified), the “% inhibition” value rises from 50.8% to 91%.

Going from `CC[C@H](NC(=O)[C@H](C)NC)C(=O)N1C[C@@H](O)C[C@H]1Cc1c(-c2[nH]c3cc(F)ccc3c2C[C@@H]2C[C@H](O)CN2C(=O)[C@H](CC)NC(=O)[C@H](C)NC)[nH]c2cc(F)ccc12` to `CN(C/C=C/C#CC(C)(C)C)Cc1cccc2ccccc12`, the “% inhibition” value falls from 83.1% to 61.2%.

First: CC1(C)C[C@H]1C(=O)N/C(=C\CCCCSC[C@@H](N)C(=O)O)C(=O)O
Second: O=C(O)CCNC(=O)c1ccccc1
The “% inhibition” value of the first is higher: 20.1% for the first, 15.9% for the second.
